Consider seven molecules from ChEMBL document CHEMBL1961873, “Compounds: GSK PKIS; Assays: Nanosyn kinase panel” (2012).

In general, inhibition refers to the drop in the measured response relative to a control, in per cent.

Test [1] concerns the target Rho-associated protein kinase 1 (Homo sapiens) (UniProt Q13464). The note with it: at 1 µM.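 Note: reported values are mean percent inhibition of ROCK1.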
Test [2] has as its target Rho-associated protein kinase 2 (Homo sapiens) (UniProt O75116). The settings on record: at 0.1 µM.
For test [3] the target is unchanged. The settings on record: at 1 µM.
For test [4], the target named is Ribosomal protein S6 kinase alpha-1 (Homo sapiens) (UniProt Q15418). The note with it: at 0.1 µM.
The target is the same in test [5]. The settings on record: at 1 µM.
Test [6] has as its target Ribosomal protein S6 kinase alpha-3 (Homo sapiens) (UniProt P51812). The note with it: at 0.1 µM.
Test [7] shares this target. The note with it: at 1 µM.
For test [8], the target named is Ribosomal protein S6 kinase alpha-2 (Homo sapiens) (UniProt Q15349). The note with it: at 0.1 µM.
Test [9] shares this target. The settings on record: at 1 µM.
The target in test [10] is Ribosomal protein S6 kinase alpha-6 (Homo sapiens) (UniProt Q9UK32). The note with it: at 0.1 µM.
For test [11] the target is unchanged. The note with it: at 1 µM.
Test [12] has as its target T1, Serine/threonine-protein kinase Sgk1 (Homo sapiens) (UniProt O00141).
T1 sequence (whole entry): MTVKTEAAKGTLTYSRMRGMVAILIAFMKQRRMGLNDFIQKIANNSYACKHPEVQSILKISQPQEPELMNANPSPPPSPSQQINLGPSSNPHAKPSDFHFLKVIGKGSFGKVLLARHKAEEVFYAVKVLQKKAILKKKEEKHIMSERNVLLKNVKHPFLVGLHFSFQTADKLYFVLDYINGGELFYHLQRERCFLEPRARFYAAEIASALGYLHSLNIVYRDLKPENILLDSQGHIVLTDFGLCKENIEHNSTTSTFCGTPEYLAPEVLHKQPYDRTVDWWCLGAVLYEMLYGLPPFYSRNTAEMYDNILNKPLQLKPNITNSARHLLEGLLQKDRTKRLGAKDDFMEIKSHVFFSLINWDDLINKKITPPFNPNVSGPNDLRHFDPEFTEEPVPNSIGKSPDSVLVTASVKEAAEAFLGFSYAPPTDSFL
The note with it: at 0.1 µM.

For test [13], the target named is T1, Serine/threonine-protein kinase Sgk1 (Homo sapiens). The settings on record: at 1 µM.
The target of test [14] is T2, Serine/threonine-protein kinase Sgk2 (Homo sapiens) (UniProt Q9HBY8).
T2 sequence (whole entry): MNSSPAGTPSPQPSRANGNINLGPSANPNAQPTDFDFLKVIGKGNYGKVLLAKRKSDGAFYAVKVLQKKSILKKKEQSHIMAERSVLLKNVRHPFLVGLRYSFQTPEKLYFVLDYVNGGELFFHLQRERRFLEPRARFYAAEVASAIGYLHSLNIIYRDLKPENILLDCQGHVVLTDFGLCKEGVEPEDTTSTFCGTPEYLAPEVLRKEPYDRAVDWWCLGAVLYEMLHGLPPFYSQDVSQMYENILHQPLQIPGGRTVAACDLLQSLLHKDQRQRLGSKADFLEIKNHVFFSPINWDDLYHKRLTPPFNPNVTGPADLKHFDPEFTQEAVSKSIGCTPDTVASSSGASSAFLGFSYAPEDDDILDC
The settings on record: at 0.1 µM.

The target of test [15] is T2, Serine/threonine-protein kinase Sgk2 (Homo sapiens). The note with it: at 1 µM.
Test [16] has as its target T3, Serine/threonine-protein kinase Sgk3 (Homo sapiens) (UniProt Q96BR1).
T3 sequence (whole entry): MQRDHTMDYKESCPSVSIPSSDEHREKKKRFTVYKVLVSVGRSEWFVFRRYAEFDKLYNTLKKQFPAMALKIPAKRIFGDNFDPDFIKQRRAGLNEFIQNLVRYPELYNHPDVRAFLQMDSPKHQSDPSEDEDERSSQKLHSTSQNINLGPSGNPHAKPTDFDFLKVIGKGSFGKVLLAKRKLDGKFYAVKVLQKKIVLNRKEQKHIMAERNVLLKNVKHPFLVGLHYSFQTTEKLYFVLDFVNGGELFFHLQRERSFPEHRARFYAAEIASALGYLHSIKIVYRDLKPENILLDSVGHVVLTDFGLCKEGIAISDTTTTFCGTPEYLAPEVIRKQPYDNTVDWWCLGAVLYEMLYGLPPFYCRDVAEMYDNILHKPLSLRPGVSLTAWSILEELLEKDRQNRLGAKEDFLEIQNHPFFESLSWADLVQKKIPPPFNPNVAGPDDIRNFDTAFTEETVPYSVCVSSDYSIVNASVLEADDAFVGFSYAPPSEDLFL
The settings on record: at 0.1 µM.

Test [17] addresses T3, Serine/threonine-protein kinase Sgk3 (Homo sapiens). The settings on record: at 1 µM.
Test [18] concerns the target 5'-AMP-activated protein kinase catalytic subunit alpha-1 (Homo sapiens) (UniProt Q13131). The settings on record: at 0.1 µM.
Test [19] shares this target. The settings on record: at 1 µM.
Test [20] concerns the target 5'-AMP-activated protein kinase catalytic subunit alpha-2 (Homo sapiens) (UniProt P54646). The note with it: at 0.1 µM.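 Note: mean inhibition measured on the AMPK complex of alpha2, beta1 and gamma1 subunits.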

Chain of Rho-associated protein kinase 2 (Homo sapiens) (O75116 whole entry, looked up): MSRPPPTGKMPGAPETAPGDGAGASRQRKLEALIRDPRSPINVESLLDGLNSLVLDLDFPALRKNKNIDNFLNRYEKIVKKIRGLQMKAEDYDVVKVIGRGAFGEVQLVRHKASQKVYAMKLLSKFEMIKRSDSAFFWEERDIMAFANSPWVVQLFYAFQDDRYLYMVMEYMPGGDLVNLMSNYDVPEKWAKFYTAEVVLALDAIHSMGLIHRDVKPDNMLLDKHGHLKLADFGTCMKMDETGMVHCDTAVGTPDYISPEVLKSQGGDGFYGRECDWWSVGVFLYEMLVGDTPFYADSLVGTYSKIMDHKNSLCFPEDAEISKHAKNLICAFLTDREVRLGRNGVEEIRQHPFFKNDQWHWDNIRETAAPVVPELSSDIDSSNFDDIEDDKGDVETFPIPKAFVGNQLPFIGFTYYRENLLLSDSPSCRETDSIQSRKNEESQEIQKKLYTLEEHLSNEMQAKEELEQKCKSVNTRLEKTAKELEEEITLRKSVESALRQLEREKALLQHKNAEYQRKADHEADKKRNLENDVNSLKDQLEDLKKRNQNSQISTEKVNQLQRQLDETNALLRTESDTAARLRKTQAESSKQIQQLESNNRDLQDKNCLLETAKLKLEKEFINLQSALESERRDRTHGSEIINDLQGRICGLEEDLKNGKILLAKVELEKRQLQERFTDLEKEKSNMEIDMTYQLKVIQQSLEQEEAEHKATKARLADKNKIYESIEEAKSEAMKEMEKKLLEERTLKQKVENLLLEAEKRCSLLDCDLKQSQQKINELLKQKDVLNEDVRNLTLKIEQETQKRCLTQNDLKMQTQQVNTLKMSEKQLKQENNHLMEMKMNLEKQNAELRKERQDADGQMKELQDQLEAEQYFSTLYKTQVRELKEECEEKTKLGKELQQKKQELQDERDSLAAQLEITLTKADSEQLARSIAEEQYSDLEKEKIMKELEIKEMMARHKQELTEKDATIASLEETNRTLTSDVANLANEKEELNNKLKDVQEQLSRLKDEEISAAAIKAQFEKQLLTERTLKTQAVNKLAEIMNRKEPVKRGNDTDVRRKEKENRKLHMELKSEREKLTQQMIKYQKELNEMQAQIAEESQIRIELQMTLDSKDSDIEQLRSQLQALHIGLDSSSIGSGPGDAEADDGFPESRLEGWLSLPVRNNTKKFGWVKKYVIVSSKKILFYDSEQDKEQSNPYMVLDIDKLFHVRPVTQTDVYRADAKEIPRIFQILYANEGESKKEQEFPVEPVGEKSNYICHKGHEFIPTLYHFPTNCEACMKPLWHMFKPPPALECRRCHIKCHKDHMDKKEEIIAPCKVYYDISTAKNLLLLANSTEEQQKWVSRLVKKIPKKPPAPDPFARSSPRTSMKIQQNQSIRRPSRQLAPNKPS
Chain of Ribosomal protein S6 kinase alpha-1 (Homo sapiens) (Q15418 whole entry): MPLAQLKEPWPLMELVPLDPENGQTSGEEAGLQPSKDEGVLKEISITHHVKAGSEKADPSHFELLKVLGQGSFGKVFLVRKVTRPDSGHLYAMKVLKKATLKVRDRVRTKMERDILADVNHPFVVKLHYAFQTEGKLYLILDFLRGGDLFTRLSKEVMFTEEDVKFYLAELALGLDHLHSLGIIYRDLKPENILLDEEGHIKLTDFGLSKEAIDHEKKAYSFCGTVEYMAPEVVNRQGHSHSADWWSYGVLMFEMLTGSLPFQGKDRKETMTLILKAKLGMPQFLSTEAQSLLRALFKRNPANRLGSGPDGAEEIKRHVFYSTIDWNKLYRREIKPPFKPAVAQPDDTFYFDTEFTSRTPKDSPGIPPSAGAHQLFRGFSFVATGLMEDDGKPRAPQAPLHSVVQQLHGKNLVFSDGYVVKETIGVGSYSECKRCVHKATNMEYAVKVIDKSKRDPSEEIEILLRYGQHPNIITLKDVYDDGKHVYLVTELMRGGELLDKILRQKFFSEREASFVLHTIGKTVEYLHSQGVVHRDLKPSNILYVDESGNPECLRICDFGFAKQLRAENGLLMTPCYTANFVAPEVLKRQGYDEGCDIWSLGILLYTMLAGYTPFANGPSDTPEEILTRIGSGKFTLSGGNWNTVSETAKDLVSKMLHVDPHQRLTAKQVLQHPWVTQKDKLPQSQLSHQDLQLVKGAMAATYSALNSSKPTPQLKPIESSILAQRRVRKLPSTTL
Chain of Rho-associated protein kinase 1 (Homo sapiens) (Q13464 2-1354 limits assumed): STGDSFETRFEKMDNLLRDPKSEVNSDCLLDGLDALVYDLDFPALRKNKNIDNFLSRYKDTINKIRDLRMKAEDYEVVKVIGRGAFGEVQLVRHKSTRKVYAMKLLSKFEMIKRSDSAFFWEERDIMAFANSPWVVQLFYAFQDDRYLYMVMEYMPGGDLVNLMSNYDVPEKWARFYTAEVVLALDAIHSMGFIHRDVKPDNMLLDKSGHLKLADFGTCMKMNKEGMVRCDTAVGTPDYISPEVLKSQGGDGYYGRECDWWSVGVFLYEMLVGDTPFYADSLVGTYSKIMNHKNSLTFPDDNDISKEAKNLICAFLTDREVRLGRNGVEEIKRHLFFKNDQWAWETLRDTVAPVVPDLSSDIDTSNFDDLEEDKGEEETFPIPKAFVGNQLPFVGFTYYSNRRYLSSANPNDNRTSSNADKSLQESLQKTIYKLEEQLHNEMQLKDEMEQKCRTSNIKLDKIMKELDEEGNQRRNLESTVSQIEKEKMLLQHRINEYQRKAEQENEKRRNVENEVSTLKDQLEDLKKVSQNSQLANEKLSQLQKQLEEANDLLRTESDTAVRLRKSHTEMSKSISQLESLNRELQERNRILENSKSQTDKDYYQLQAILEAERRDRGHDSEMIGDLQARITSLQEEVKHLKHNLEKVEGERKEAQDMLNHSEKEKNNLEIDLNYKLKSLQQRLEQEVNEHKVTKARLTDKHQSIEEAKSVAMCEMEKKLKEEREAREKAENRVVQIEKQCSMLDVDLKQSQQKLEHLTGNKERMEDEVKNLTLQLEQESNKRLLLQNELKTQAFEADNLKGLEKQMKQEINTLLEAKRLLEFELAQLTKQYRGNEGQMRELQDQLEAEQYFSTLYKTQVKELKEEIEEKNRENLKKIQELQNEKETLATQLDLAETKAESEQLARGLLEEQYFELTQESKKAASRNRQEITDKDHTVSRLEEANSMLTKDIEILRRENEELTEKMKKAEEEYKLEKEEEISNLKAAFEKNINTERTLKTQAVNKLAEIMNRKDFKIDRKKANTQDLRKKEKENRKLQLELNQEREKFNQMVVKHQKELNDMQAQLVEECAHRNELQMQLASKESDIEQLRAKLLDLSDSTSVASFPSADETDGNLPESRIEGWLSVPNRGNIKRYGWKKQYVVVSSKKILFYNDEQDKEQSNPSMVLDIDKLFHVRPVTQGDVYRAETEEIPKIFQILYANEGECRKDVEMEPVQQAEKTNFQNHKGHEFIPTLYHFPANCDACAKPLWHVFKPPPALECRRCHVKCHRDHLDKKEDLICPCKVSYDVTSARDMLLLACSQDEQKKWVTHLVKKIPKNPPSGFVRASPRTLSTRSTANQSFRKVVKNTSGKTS
Chain of Ribosomal protein S6 kinase alpha-3 (Homo sapiens) (P51812 whole entry): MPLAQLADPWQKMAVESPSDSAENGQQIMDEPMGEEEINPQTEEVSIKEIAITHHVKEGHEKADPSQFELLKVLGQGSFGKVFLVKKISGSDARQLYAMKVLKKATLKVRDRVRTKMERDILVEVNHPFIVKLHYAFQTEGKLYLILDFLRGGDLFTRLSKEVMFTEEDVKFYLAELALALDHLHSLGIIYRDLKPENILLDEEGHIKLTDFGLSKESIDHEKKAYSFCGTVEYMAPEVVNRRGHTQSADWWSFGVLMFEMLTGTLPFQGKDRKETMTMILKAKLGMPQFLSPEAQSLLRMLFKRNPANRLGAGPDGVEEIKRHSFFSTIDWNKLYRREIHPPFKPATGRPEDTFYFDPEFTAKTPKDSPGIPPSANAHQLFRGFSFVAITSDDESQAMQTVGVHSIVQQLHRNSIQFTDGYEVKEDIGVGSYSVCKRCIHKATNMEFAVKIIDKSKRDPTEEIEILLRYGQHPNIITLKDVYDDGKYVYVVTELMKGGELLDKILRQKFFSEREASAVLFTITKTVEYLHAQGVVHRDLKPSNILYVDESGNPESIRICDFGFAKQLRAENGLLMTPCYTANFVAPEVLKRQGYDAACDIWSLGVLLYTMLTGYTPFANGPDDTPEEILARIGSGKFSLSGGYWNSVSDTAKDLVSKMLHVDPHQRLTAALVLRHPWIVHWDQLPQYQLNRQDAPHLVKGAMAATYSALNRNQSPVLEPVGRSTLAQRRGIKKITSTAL
Chain of Ribosomal protein S6 kinase alpha-2 (Homo sapiens) (Q15349 whole entry): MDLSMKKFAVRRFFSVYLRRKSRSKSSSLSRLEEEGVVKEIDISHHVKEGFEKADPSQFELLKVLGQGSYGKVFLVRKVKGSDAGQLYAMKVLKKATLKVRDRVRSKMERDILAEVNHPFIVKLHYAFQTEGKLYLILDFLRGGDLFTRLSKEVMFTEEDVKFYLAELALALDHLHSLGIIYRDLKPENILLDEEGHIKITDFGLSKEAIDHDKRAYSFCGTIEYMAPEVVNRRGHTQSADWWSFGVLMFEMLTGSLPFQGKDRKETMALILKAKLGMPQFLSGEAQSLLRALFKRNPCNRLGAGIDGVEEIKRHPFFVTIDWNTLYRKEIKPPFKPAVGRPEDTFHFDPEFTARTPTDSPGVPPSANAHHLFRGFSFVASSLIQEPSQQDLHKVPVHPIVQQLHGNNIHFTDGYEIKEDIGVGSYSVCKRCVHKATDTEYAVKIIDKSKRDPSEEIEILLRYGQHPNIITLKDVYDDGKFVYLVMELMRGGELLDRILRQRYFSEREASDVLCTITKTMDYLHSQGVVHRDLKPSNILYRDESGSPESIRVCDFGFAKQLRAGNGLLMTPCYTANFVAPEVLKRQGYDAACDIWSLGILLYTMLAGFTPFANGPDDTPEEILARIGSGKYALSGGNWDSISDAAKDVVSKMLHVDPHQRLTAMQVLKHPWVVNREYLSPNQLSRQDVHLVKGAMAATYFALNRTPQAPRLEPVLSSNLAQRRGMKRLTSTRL

Consider `[O-][S+]1CCN(Cc2ccc(-c3ccc4ncnc(Nc5ccc(OCc6ccccc6)c(Cl)c5)c4c3)o2)CC1`, for which the inhibition in test [1] is 1.73%; in test [2], 0.05%; in test [3] it was 0.91%; in test [4], -1.27%; in test [5] it was 0.75%; in [6] it was -1.03%. For the same molecule, the inhibition in test [7] is 0.82%; in test [8], -1.2%; in [9], 0.54%; in test [10], -1.76%; in [11], -0.67%; in test [12], 2.48%. The inhibition in [13] is 1.69%; in test [14], -2.36%; in test [15] it was 1.12%; in test [16], 0.45%; in test [17] it was 1.38%; in test [18] it was 0.09%. The inhibition was found to be 1.19% in test [19] and 2.56% in test [20].
As to `c1ccc(Nc2ncc(-c3ccccc3)o2)cc1`, the inhibition in [1] is 2.73%; in test [2], 4.11%; in [3] it was 2.92%; in test [4], 2.02%; in test [5], 2.37%; in test [6], 0.46%. Also, the inhibition was 0.02% in [7]; 3.77% in test [8]; 3.41% in test [9]; 2.12% in test [10]; 3.23% in test [11]; 2.66% in [12]. The inhibition in test [13] is 4%; in test [14], 2.47%; in test [15], 0.08%; in test [16], 4.53%; in test [17], 2.32%; in test [18], 2.6%. In addition, the inhibition stood at 4.99% in test [19] and 7.1% in test [20].
With `CN(C)C(=O)O[C@@H]1CN[C@@H](C#Cc2cc3ncnc(Nc4ccc(OCc5cccc(F)c5)c(Cl)c4)c3s2)C1`, the inhibition in [1] was 1.13%; in [2] it was -1.58%; in test [3] it was -0.74%; in test [4], 0.43%; in test [5] it was 0.71%; in test [6] it was 0.2%. Besides, the inhibition in test [7] was found to be 1.13%; in [8], 0.12%; in [9] it was 2.54%; in test [10] it was 0.51%; in [11], 1.1%; in test [12], 0.97%. The inhibition was 0.35% in test [13]; -1.98% in test [14]; 1.45% in test [15]; -0.94% in test [16]; -0.47% in [17]; 1.21% in test [18]. For the same molecule, the figures for the inhibition in [19] and in [20] were -0.92% and -1.56%, respectively.
In the case of `CN(C)CCCn1c(-c2nonc2N)nc2cnccc21`, the inhibition in test [1] amounted to 32.8%; in test [2], 11.6%; in test [3], 45.3%; in [4], 2.28%; in [5] it was 11.8%; in test [6], 1.45%. For the same molecule, the inhibition stood at 6.61% in [7]; 4.55% in test [8]; 16.4% in test [9]; 1.79% in [10]; 4.47% in [11]; 2.27% in test [12]. Also, the inhibition in test [13] is 4.15%; in [14] it was 2.98%; in [15], 2.34%; in test [16], 2.21%; in [17], 3.38%; in [18], 2.93%. In addition, the inhibition in test [19] is 2.04%; in test [20], 3.05%.
Take `CS(=O)(=O)Nc1cccc(-c2ccc3c(NC(=O)C4CC4)n[nH]c3c2)c1`: the inhibition was 0.09% in test [1]; 0.82% in [2]; -0.9% in test [3]; -0.15% in [4]; -0.83% in test [5]; 1.31% in test [6]. Moreover, the inhibition in test [7] turned out to be 1.41%; in [8] it was 1.1%; in test [9] it was 2.19%; in test [10], 1.24%; in test [11], 1.64%; in test [12] it was 1.2%. Further, the inhibition was 1.36% in test [13]; 0.93% in test [14]; -0.04% in test [15]; 1.19% in [16]; -0.96% in [17]; 1.97% in [18]. The figures for the inhibition in test [19] and in test [20] were 1.56% and -0.32%, respectively.
In the case of `COc1ccc(-c2nn3ncccc3c2-c2ccnc(Nc3cccc(C(F)(F)F)c3)n2)cc1`, the inhibition turned out to be 0.6% in test [1]; 2.74% in [2]; 1.41% in test [3]; 1.07% in test [4]; 2.11% in test [5]; 1.27% in [6]. The inhibition in test [7] was determined as 1.97%; in test [8] it was 1.64%; in test [9], 2.11%; in [10] it was 0.81%; in test [11], 0.26%; in test [12], 1.37%. Moreover, the inhibition turned out to be 2.02% in test [13]; 1.57% in test [14]; 4.94% in test [15]; 3.1% in [16]; 3.41% in test [17]; 2.78% in [18]. For the same molecule, the inhibition in test [19] worked out at 3.84%; in test [20], 1.06%.
`COC(=O)c1ccc2c(c1)C(=Cc1cc(Br)c(O)c(Br)c1)C(=O)N2`: the inhibition amounted to 1.74% in [1]; 1.52% in test [2]; 3.89% in test [3]; 1.5% in [4]; 6.51% in [5]; 1.97% in test [6]. In addition, the inhibition was found to be 4.23% in test [7]; 3.99% in test [8]; 6.79% in test [9]; 2.52% in [10]; 7.3% in [11]; 1.67% in [12]. Further, the inhibition worked out at 5.36% in test [13]; 5.27% in [14]; 12.1% in [15]; 3.08% in [16]; 3.5% in [17]; 2.71% in test [18]. Also, the inhibition in test [19] was 6.28%; in [20], 8.21%.
